Shown are actives, neighbours in structure and some others; about 0.81% of the full set was active somewhere.
LmPK inhibitor: blocks Leishmania mexicana pyruvate kinase activity. purified LmPK, Kinase-Glo ATP luminescence, 1 h. Potency, µM (top dose mostly 57.5 µM), without a hit: at the top dose activity change, negative = inhibition, most hits filed as inhibitors. 290,000 tested, 0.37% active; further: on the % scale 0 is the no-effect control and ±100 the full control effect
Target sequence (Q27686 whole entry, looked up): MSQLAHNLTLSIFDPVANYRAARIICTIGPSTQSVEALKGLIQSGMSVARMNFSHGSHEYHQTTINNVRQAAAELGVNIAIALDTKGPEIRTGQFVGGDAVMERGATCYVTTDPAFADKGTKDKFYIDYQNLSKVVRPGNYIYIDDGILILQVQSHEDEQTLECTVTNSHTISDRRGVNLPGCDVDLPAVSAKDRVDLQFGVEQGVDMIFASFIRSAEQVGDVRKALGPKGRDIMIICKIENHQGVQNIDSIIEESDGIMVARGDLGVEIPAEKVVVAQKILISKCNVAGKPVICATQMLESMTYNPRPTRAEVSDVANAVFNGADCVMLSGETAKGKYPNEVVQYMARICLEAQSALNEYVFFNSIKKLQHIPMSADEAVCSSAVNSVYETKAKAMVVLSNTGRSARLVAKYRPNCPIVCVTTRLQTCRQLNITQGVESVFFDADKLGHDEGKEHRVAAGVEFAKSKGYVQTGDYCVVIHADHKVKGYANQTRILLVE
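Purified LmPK (0.1 nM) converted ADP (0.1 mM) to ATP with PEP (0.5 mM) in imidazole buffer pH 7.2 with KCl and MgCl2, 1 h at room temperature. ATP was read by Kinase-Glo luminescence; data normalized to uninhibited and no-enzyme controls.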
AMA1 RON2 block: AMA1-RON2 (P. falciparum) interaction inhibition; 360,000 tested, 0.2% active; AlphaScreen AMA1-biotinylated RON2 peptide binding; AID 720542; Potency, µM (top dose mostly 58.2 µM), for inactives: at the top dose activity change, negative = inhibition, usual class: inhibitors;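 further: 0% = vehicle wells and -100% = peptide control; nearly all actives have a fitted effect of over 45% in size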
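AMA1 (3D7) with his tag at 25 nM final met compounds first, then biotinylated RON2 peptide at 25 nM; detection used donor plus acceptor beads, 10 µg/mL apiece, read by AlphaScreen after 30 min at room temperature.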
RE007 growth inh: less growth of the S. pombe RE007 Vpr strain | S. pombe RE007 Vpr strain, BacTiter-Glo ATP luminescence, 24 h | Potency, µM (highest dose often 92.2 µM), inactives show at the highest dose activity change, negative = less growth, most hits filed as inhibitors | 360,000 tested, 0.21% active; active means well fitted falling curve with a large enough effect; inconclusive means small, poorly fitted or top-dose-only effect; inactive means no such curve, though single readings can be large or run the other way; further: on the % scale 0 is the no-effect control and ±100 the full control effect; nearly all actives have a fitted effect of over 50% in size
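Fission yeast RE007 carrying one integrated HIV-1 vpr copy, seeded at OD 0.01 in PMG+AL medium with 23 nL pinned compound. Grown 24 h at 30 degrees; viability read by BacTiter-Glo luminescence after 5 min.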
SARS PLP yeast: SARS-CoV PLP inhibition in yeast; S. cerevisiae expressing SARS-CoV PLpro, growth rescue; Potency, µM (series often up to 32.9 µM), for the others: at the highest dose activity, positive = growth rescue, actives largely listed as activators; 330,000 tested, 0.19% active; calls by dose curve; further: 0% is about no effect; nearly all actives have a fitted effect of over 55% in size
Tb PYK inh: blocks Trypanosoma brucei pyruvate kinase; Q57TT1; TbPYK enzyme, Kinase-Glo Plus ATP luminescence, 45 min; Potency, µM (series often up to 76.8 µM), without a hit: top-dose activity, negative = inhibition, most hits filed as inhibitors; 410,000 tested, 0.12% active; further: on the % scale 0 is the no-effect control and ±100 the full control effect; nearly all actives have a fitted effect of over 50% in size
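TbPYK + substrate in 50 mM TEA pH 7.2, 100 mM KCl, 10 mM MgCl2, 0.05% BSA, 0.01% Tween-20; cpd pinned; ADP 130 uM final; 45 min RT; Kinase-Glo Plus 10 min; luminescence endpoint.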
* = called active by the depositor; ? = inconclusive; . = not tested or not shown; [ ] = remark or other dose. Unless noted, the call rests on the fitted dose curve; in most records, active means well fitted curve in the direction sought with a large enough effect; inconclusive means small, poorly fitted or top-dose-only effect, or another doubt; inactive means no such curve, though single readings can be large; an effect the other way counts as inactive or inconclusive. Potency means the concentration at half of the fitted maximal effect.

SMILES	LmPK inhibitor	AMA1 RON2 block	RE007 growth inh	SARS PLP yeast	Tb PYK inh
CC(C)(C)C(=O)OCOC(=O)C1N2C(=O)CC2S(=O)(=O)C1(C)C (configuration not stated)	.	.	.	.	1.6%
COc1cc(CC(C)N)c(OC)cc1Br (configuration not stated)	.	.	.	.	-4.9%
CCCc1nc2ccccc2c(=O)n1/N=C/c1c(C)[nH]n(-c2ccc(C)cc2)c1=O	?	3.1%	15.8µM*	0.6%	-6.4%
COc1ccc(CNc2nc3ccccc3n2C)c(OC)c1	17.8µM*	-7.9%	-16.4%	-0.8%	-16.6%
Fc1cccc(Cc2c(-c3ccco3)nc3ccc(Br)cn23)c1	.	-19.2%	-10.0%	.	25.1µM*
O=C1CC[C@H](C(=O)N[C@@H]2C[C@H]2c2ccccc2)N1	.	.	.	.	-6.2%
COc1ccccc1C(CNC(=O)c1cccc(S(=O)(=O)Nc2ccc(F)cc2)c1)N1CCCC1 (configuration not stated)	.	-7.9%[11.6 µM]	-7.4%	.	0.2%
COc1ccc(N=Nc2ccc3ccccc3c2)c(O)c1	-9.5%	?	-6.7%	-0.1%	-11.3%
CC(C)(C)c1ccc(C(=O)O/N=C(\N)c2ccccn2)cc1	-15.7%	42.9%	-2.0%	-11.4%	-8.1%
Cn1c(-c2ccc(Br)o2)nc2cc(Br)ccc21	-25.4%	-14.8%	-7.7%	-1.8%	?
CCN1CCc2nc3sc(C(=O)Nc4cccc(Cl)c4C)c(N)c3cc2C1	.	.	.	.	-12.3%
CN(C)c1ccc(N=Nc2cccc(F)c2)cc1	-8.1%	8.91µM*	5.4%	-3.0%	4.1%
O=c1[nH]c(=S)[nH]c2c1C(c1ccc(Br)cc1)c1c([nH]c(=S)[nH]c1=O)O2	0.0%	35.5µM*	4.2%	2.0%	?
CCN(CC)c1ccc2c(c1)CCCN2	-23.4%	.	.	12.6µM*	.
COc1ccc(/C=C/c2nc3ccccc3n2C)cc1	17.8µM*	-0.1%	31.6µM*	-21.9%	?
O=S(=O)(Cc1ccccc1)Cc1cnc(Cl)s1	0.3%	12.0%	19.2%	4.9%	3.6%
O=C(CSc1nccn1Cc1ccccc1)NC1CCCC1	-13.2%	-2.1%	?	12.6µM*	-0.8%
CCn1nccc1C(=O)Nc1cc(Cl)cc(Cl)c1	4.0%	16.1%	-9.9%	-18.7%	-1.2%
O=C(CCNS(=O)(=O)c1ccccc1F)N1CCN(Cc2ccccc2)CC1	.	9.4%	9.2%	-7.7%	-6.7%
COc1cccc(N=Nc2ccc3ccccc3c2O)c1	-6.3%	2.82µM*	-6.9%	1.8%	-18.5%
COc1ccc(-n2nc(N)c3c(=O)oc(N(C)C)nc32)cc1	-7.4%	-3.2%	-8.9%	-9.3%	2.2%
O=C(c1ccc2c3n(nc2c1)-c1ccccc1CO3)N1CCCCC1	6.31µM*	-3.6%	?	-15.9%	?
CCN(CC)Cc1cc(O)c(CN(CC)CC)cc1O	-5.5%	7.94µM*	-2.9%	-1.6%	10µM*
CCN(C(=O)COC(=O)/C=C/c1ccco1)C1CCCCC1	.	3.3%[11.6 µM]	3.3%	3.5%	1.3%
C[C@@H](CO)NC(=O)c1ccc2c3n(nc2c1)-c1ccccc1CO3	14.1µM*	4.0%	-17.0%	-3.9%	?
SMILES	LmPK inhibitor	AMA1 RON2 block	RE007 growth inh	SARS PLP yeast	Tb PYK inh
Cc1ccc(CNC(=O)Cc2c(C)c3cc4c(C)coc4cc3oc2=O)cc1	.	.	.	.	-2.8%
COc1cc(/C=C/C(=O)O[C@H]2CC[C@]34C[C@]35CC[C@]3(C)[C@@H]([C@H](C)CCC=C(C)C)CC[C@@]3(C)C5CCC4C2(C)C)ccc1O (some centres not stated)	.	.	.	.	0.0%
O=C(CSc1nccn1Cc1ccc(Cl)cc1)NC1CCCC1	.	.	.	.	-9.8%
O=C(NCCc1ccccc1)c1ccc2c(=O)[nH]c3c(C(=O)NCC4CCCO4)sc(=S)n3c2c1 (configuration not stated)	-16.4%	-7.0%	-11.9%	-1.9%	-11.0%
Clc1nccnc1N/N=C/c1ccc(Br)cc1	17.8µM*	16.5%	-27.0%	-5.3%	?
Cc1c(Cl)cccc1NC(=O)C(=O)NCCc1csc(-c2ccc(C(F)(F)F)cc2)n1	.	.	.	.	0.9%
CCCOc1ccc2cc(-c3ccccn3)c(=O)oc2c1	10µM*	37.6%	?	-33.1%	?
COc1cc(CC(C)N)cc2c1OCO2 (configuration not stated)	.	.	.	.	-13.6%[157 µM]

Source: PubChem (National Center for Advancing Translational Sciences (NCATS))
